Experimental findings from PubChem BioAssay (NCATS) are described below.

In experiment [1] the target is Peroxisome proliferator-activated receptor delta (Homo sapiens) (UniProt Q03181). Briefly: qHTS assay for small molecule agonists of peroxisome proliferator-activated receptor delta signaling (AID 588534).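 Further: 0% = DMSO basal wells and 100% = positive control agonist at 10 µM.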 Summed up: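 Agonist-mode beta-lactamase reporter readout (CCF4 dye, 2 h at RT) after 18 h at 37 °C exposure to a titration; Hill-equation fitting gave EC50 and maximal response.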
In general terms: qHTS replaces the single test concentration by a dilution series.

Experiment [2] is described as follows: qHTS assay for small molecule antagonists of peroxisome proliferator-activated receptor delta signaling (AID 588535; active means well fitted inhibition curve with a large enough effect in the signal ratio, with a control signal flat, not every such curve was filed as active; the % refers to the signal ratio;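 on max response: cells co-treated with a PPAR-delta agonist as stimulator during compound exposure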). Particulars: HEK293T PPARd-UAS-bla, beta-lactamase FRET ratio, 18 h; 460 nm channel. Summed up:
(§1)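 Inhibition of PPAR-delta response element-driven beta-lactamase expression is measured in HEK293T cells exposed to a compound titration series for 18 hrs at 37 C. Half-maximal inhibition comes from Hill equation fitting.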

Experiment [3] has as its target Peroxisome proliferator-activated receptor delta (Homo sapiens) (UniProt Q03181). The experiment is described as above. Summed up: as §1
Experiment [4] addresses Peroxisome proliferator-activated receptor gamma (Homo sapiens) (UniProt P37231). Nature of the experiment: qHTS assay for small molecule agonists of peroxisome proliferator-activated receptor gamma signaling (AID 588536; active means well fitted curve in the direction sought with a large enough effect in the signal ratio, with a control signal flat, not every such curve was filed as active; the % refers to the signal ratio). The method, boiled down: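 Using GeneBLAzer HEK293 cells, response was quantified by CCF4 fluorescence and normalized between basal DMSO (0%) and rosiglitazone 2 uM (100%); curves yielded half-maximal stimulation concentration and efficacy.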

Experiment [5] has the same target. Briefly: qHTS assay for small molecule antagonists of peroxisome proliferator-activated receptor gamma signaling (AID 588537; active means well fitted inhibition curve with a large enough effect in the signal ratio, with a control signal flat, not every such curve was filed as active; the % refers to the signal ratio;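 further: reporter cells co-stimulated with 50 nM rosiglitazone agonist during compound treatment; % of control where 0% means no effect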). The method, boiled down: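 Compounds are tested as concentration series for inhibition of rosiglitazone-driven (50 nM) reporter expression in GeneBLAzer PPAR-gamma-UAS-bla HEK293 cells. After 16 h at 37 C, CCF4 substrate is added for 2 h at room temperature and blue/green fluorescence is measured.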

In experiment [6] the target is Vitamin D3 receptor (Homo sapiens) (UniProt P11473). Nature of the experiment: qHTS assay for small molecule antagonists of vitamin D receptor signaling (AID 588541).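 Further: receptor activated by calcitriol during compound treatment; series mostly up to about 77 µM; on the % scale 0 is the no-effect control and ±100 the full control effect.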 The method, boiled down:
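VDR-UAS-bla HEK293T cells (2000/well, 2% charcoal-stripped FBS) were treated with titrated compounds plus 1-alpha,25-dihydroxyvitamin D3 (50 nM or 3 nM final) for 16 h at 37 C. CCF4 beta-lactamase fluorescence was read; Hill fits gave IC50.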

Experiment [7] has the same target. Briefly: qHTS assay for small molecule agonists of vitamin D receptor signaling (AID 588543). The method, boiled down:
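GeneBLAzer VDR-UAS-bla HEK293T cells in 2% charcoal-stripped FBS medium were dosed with compound titrations for 16 h at 37 °C; CCF4 β-lactamase readout (405 nm ex, 460/530 nm em). EC50 and efficacy from Hill fits, normalized to 50 nM calcitriol (100%) and DMSO (0%).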

The nature of experiment [8]: qHTS assay for small molecule agonists of retinoid X receptor alpha signaling (AID 588544). Particulars: HEK293T RXRa-UAS-bla, beta-lactamase reporter, 18 h; 530 nm emission.
The target of experiment [9] is Retinoic acid receptor RXR-alpha (Homo sapiens) (UniProt P19793). Described as above.
In experiment [10] the target is Thyroid hormone receptor beta (Homo sapiens) (UniProt P10828). Briefly: qHTS assay for small molecule agonists of thyroid hormone receptor beta signaling (AID 588545).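 Further: 0% = DMSO only and 100% = 10 nM T3.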 The method, boiled down:
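TR-UAS-bla-GripTite HEK 293 cells in medium with 2% charcoal/dextran FBS, 0.1 mM NEAA and 1 mM sodium pyruvate were treated with titrated compounds for 18 hrs at 37 C. Beta-lactamase reporter was read with CCF4 dye (ex 405, em 460/530 nm); EC50 from Hill fits.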

Experiment [11] in a line: qHTS assay for small molecule antagonists of retinoid X receptor alpha signaling (AID 588546; active means well fitted inhibition curve with a large enough effect in the signal ratio, with a control signal flat, not every such curve was filed as active; the % refers to the signal ratio;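 further: cells stimulated with 9-cis-retinoic acid as agonist; on the % scale 0 is the no-effect control and ±100 the full control effect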). The settings on record: HEK293T RXRa-UAS-bla, beta-lactamase ratio, antagonist mode; measured here: W530 green channel, cytotoxicity proxy. The method, boiled down: (§2)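 Beta-lactamase reporter inhibition, read as CCF4 fluorescence ratio (ex 405, em 460/530 nm) after 2 h at RT. HEK293T UAS-bla cells, 2500/well, were stimulated with 9-cis-RA at 500 or 100 nM final alongside test compound for 18 h at 37 C.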

Experiment [12] concerns the target Retinoic acid receptor RXR-alpha (Homo sapiens) (UniProt P19793). Described as above. The settings on record: HEK293T RXRa-UAS-bla, beta-lactamase ratio, antagonist mode. Summed up:
as §2

Experiment [13] addresses Thyroid hormone receptor beta (Homo sapiens) (UniProt P10828). Briefly: qHTS assay for small molecule antagonists of thyroid hormone receptor beta signaling (AID 588547; active means well fitted inhibition curve with a large enough effect in the signal ratio, with a control signal flat, not every such curve was filed as active; the % refers to the signal ratio;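 further: cells stimulated with 0.4 nM T3 agonist during compound exposure; series mostly up to about 77 µM; on the % scale 0 is the no-effect control and ±100 the full control effect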). Particulars: TR-UAS-bla HEK293, beta-lactamase ratio, antagonist mode, 18 h. Summed up:
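TR-UAS-bla GripTite HEK293 cells in 2% charcoal/dextran FBS medium were preincubated 4 h at 37 C, given compound (0.59 nM to 92 uM) plus 0.4 nM T3 (final) for 18 h, then CCF4 for 2 h at RT; Hill fit gave IC50.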

Experiment [14] is described as follows: qHTS assay for small molecule agonists of the antioxidant response element (ARE) signaling pathway (AID 651741; active means well fitted activation curve with a large enough effect in the signal ratio; the % refers to the signal ratio; further: potency means the concentration at half of the fitted maximal effect; on activation: % of control where 0% means no effect). The method, boiled down:
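Reporter: beta-lactamase under ARE, stably in HepG2. Exposure: 16 h, 37 C, compounds delivered in DMSO by pin tool after 5 h cell preincubation. Readout: FRET substrate fluorescence after 2 h at RT.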

Experiment [15] is described as follows: qHTS assay for small molecule activators of the p53 signaling pathway (AID 651743; active means well fitted activation curve with a large enough effect in the signal ratio, not every such curve was filed as active; the % refers to the signal ratio; further: series mostly up to about 92 µM; % of control where 0% means no effect). Particulars: HCT-116 p53RE-bla, beta-lactamase FRET ratio, 16 h; activation: stronger effect = higher value. The method, boiled down:
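Agonist-mode quantitative HTS in HCT-116 cells carrying a p53-response-element beta-lactamase reporter; 16 h compound treatment at 37 C, then FRET substrate loading for 2 h at room temperature and fluorescence read.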

A short description of experiment [16]: qHTS assay for small molecule activators of the nuclear factor-kappa B (NF-kB) signaling pathway (AID 651749; active means well fitted activation curve with a large enough effect in the signal ratio; the % refers to the signal ratio; further: series mostly up to about 77 µM; % of control where 0% means no effect). The settings on record: NF-kB-bla ME-180 cells, beta-lactamase FRET ratio, 16 h; activation: stronger effect = higher value. The method, boiled down: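 Human ME-180 cervical cells with an NF-kB-bla construct; compounds added via 23 nL pin transfer, DMSO as vehicle; incubation 16 hr. Reporter activity measured by FRET disruption.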

Experiment [17] can be described thus: qHTS assay for environmental chemicals that activate the Aryl hydrocarbon Receptor (AhR) signaling pathway (AID 651777; active means well fitted curve in the direction sought with a large enough effect; an effect the other way counts as inactive or inconclusive; further: % of control where 0% means no effect; nearly all actives have a fitted effect of over 15% in size). Particulars: 1A2-DRE human hepatoma cells, luciferase, 24 h; activation: stronger effect = higher value. Summed up:
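AhR activation is scored as a rise in luciferase from a stable DRE–CYP1A2 promoter construct in human hepatoma cells. Treatment lasts 24 hr at 37 C; detection uses One-Glo after 30 min at room temperature.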

Experiment [18] deals with Peroxisome proliferator-activated receptor alpha (Homo sapiens) (UniProt Q07869). Nature of the experiment: qHTS assay for small molecule agonists of the peroxisome proliferator-activated receptor alpha (PPARalpha) signaling pathway (AID 651778; active means well fitted curve in the direction sought with a large enough effect; an effect the other way counts as inactive or inconclusive; further: % of control where 0% means no effect). The settings on record: PathHunter PPARalpha complementation, chemiluminescence, 6 h; max response: stronger effect = higher value. Summed up:
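Cells plated at 2,000/well and held overnight at 37 C, 5% CO2, then compound added by pin tool for 6 hr; after PathHunter detection reagent and 60 min at room temperature, chemiluminescence from enzyme complementation was read.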

The nature of experiment [19]: qHTS assay for small molecule agonists of the antioxidant response element (ARE) signaling pathway measured by Nrf2-dependant transcriptional activity (AID 720636; active means well fitted curve in the direction sought with a large enough effect in the repeat runs; an effect the other way counts as inactive or inconclusive;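 further: HepG2 cells with an ARE-driven luciferase reporter; % of control where 0% means no effect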). The method, boiled down: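 First, ARE-luc HepG2 cells attached for 6 hr at 37 C in 1% dialyzed FBS medium. Next, compound or DMSO was added and incubated 16 hr. Finally, ONE-Glo reagent was added and luminescence measured after 30 min.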

Experiment [20] is described as follows: qHTS assay for small molecule agonists of the antioxidant response element (ARE) signaling pathway measured by Nrf2-dependant transcriptional activity - cell viability counter screen (AID 720653; active means well fitted curve in the direction sought with a large enough effect in the repeat runs; an effect the other way counts as inactive or inconclusive; further: on the % scale 0 is the no-effect control and ±100 the full control effect). Particulars: ARE-bla HepG2 viability, CellTiter-Glo ATP luminescence, 16 h; max response: stronger effect = lower value. Summed up: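 ARE-bla HepG2 cells (2,000/well) rested 5 hrs at 37C/5% CO2, then exposed to compounds in DMSO for 16 hrs. Viability was read in the same wells as intracellular ATP by luminescence, 30 min at room temperature after reagent addition.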

A short description of experiment [21]: qHTS assay for cell viability of HEK293 cells (AID 743288; active means well fitted curve in the direction sought with a large enough effect; an effect the other way counts as inactive or inconclusive; further: on the % scale 0 is the no-effect control and ±100 the full control effect; nearly all actives have a fitted effect of over 50% in size). Particulars: ATP luminescence (CellTiter-Glo), 18 h; max response: stronger effect = lower value. Summed up: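 After 18 h compound exposure at 37 C, parental HEK293 cells (2,000/well) are lysed with CellTiter-Glo and luminescence is read following 30 min at room temperature.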
Experiment [22] can be described thus: qHTS assay for cell viability of the p53RE-bla HCT-116 cell line (AID 743292; active means well fitted curve in the direction sought with a large enough effect; an effect the other way counts as inactive or inconclusive; further: on the % scale 0 is the no-effect control and ±100 the full control effect; nearly all actives have a fitted effect of over 55% in size). Summed up:
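Quantitative high-throughput format: compounds in DMSO were pinned onto p53RE-bla HCT-116 cells (4,000/well) and incubated 16 h at 37 C. Total intracellular ATP, read by CellTiter-Glo luminescence, reflects viable cell number.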

In experiment [23] the target is Nuclear receptor subfamily 1 group I member 2 (Rattus norvegicus) (UniProt Q9R1A7). Briefly: qHTS assay for small molecule activators of the rat pregnane X receptor (rPXR) signaling pathway (AID 651751; call rule not given here; further: 0% is about no effect). The settings on record: rPXR reporter cells, luciferase (One-Glo), 24 h.
The nature of experiment [24]: qHTS assay for small molecule activators of the human pregnane X receptor (PXR) signaling pathway (AID 720659; call rule not given here; further: 0% is about no effect).
A short description of experiment [25]: qHTS assay for small molecule disruptors of the mitochondrial membrane potential - 1 hr assay (AID 651754). Further: potency means the concentration at half of the fitted maximal effect; nearly all actives have a fitted effect of over 35% in size. Summed up:
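Mitochondrial potential in living HepG2 cells after 1 hr compound treatment at 37C was read with Mito-MPS dye added for a further 30 min. Red aggregate and green monomer fluorescence were measured; loss of potential leaves dye as cytoplasmic monomers.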

The nature of experiment [26]: qHTS assay for small molecule disruptors of the mitochondrial membrane potential - 5 hr assay (AID 651755). Further: potency means the concentration at half of the fitted maximal effect; nearly all actives have a fitted effect of over 40% in size. The method, boiled down: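 Seed HepG2 overnight, add compound, incubate 5 hr at 37C and 5% CO2, stain 30 min with Mito-MPS, then measure monomer (490/535 nm) and aggregate (540/590 nm) fluorescence.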
For experiment [27], the target named is Nuclear receptor ROR-gamma (Homo sapiens) (UniProt P51449). Briefly: qHTS assay for small molecule antagonists of the retinoid-related orphan receptor gamma (ROR-gamma) signaling pathway (AID 651802; active means well fitted curve in the direction sought with a large enough effect; an effect the other way counts as inactive or inconclusive; further: potency means the concentration at half of the fitted maximal effect; nearly all actives have a fitted effect of over 60% in size). The method, boiled down:
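Luminescence (One-Glo, 30 min RT) measured 16 h after compound addition and doxycycline induction at 37C. Reporter: RORE-luciferase under TET-inducible ROR-gamma in CHO cells.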

Records with an inconclusive call do not appear. Activity calls are given as the source filed them. Unless noted, the call rests on the fitted dose curve.

Sequence of Retinoic acid receptor RXR-alpha (Homo sapiens) (P19793 whole entry, looked up): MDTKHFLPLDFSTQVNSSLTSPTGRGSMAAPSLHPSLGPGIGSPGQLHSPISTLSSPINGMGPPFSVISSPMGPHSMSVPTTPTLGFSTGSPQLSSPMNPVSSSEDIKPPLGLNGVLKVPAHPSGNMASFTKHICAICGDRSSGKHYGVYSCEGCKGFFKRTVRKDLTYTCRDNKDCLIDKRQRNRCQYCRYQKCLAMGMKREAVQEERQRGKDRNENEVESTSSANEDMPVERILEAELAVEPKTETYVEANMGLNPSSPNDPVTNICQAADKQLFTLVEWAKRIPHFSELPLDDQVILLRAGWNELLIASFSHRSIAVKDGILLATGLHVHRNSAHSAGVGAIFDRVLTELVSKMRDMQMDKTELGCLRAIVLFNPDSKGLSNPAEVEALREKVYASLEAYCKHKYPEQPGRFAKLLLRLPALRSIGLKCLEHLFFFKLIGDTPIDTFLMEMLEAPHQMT
Sequence of Peroxisome proliferator-activated receptor delta (Homo sapiens) (Q03181 whole entry, looked up): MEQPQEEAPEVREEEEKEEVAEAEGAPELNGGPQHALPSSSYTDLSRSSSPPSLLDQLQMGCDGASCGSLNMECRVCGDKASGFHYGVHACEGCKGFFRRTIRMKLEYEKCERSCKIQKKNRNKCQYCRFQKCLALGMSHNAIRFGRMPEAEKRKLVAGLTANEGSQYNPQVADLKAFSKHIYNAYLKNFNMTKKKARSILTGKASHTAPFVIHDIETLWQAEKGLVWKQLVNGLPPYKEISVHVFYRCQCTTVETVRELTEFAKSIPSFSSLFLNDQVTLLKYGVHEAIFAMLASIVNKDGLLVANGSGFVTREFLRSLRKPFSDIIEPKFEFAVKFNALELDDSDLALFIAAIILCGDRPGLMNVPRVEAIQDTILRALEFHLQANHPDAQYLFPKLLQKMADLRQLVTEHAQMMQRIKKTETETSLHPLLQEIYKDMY
Sequence of Vitamin D3 receptor (Homo sapiens) (P11473 whole entry, looked up): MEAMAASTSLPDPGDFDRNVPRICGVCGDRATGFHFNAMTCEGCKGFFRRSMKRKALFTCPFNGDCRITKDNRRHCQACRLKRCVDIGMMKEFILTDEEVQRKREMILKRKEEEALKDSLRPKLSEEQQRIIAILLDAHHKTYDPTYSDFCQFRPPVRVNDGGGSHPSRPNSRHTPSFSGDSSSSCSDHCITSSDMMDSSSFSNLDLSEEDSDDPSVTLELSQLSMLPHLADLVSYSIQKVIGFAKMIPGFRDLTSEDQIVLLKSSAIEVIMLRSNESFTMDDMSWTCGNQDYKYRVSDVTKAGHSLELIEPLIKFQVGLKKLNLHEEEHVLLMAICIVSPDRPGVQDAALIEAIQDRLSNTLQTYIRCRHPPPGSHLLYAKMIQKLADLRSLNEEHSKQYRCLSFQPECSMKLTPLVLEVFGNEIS
Sequence of Thyroid hormone receptor beta (Homo sapiens) (P10828 whole entry, looked up): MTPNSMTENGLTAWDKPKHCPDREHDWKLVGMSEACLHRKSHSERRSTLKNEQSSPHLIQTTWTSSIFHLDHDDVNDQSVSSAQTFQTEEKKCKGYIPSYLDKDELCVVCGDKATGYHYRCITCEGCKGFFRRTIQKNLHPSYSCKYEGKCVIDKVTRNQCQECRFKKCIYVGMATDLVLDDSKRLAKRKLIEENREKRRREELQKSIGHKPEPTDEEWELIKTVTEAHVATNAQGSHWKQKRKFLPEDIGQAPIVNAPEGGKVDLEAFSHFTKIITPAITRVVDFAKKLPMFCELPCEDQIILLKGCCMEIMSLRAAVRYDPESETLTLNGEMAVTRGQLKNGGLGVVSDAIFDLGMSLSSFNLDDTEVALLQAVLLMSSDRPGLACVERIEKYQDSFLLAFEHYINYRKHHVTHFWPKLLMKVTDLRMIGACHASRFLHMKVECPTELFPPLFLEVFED
Sequence of Peroxisome proliferator-activated receptor gamma (Homo sapiens) (P37231 whole entry, looked up): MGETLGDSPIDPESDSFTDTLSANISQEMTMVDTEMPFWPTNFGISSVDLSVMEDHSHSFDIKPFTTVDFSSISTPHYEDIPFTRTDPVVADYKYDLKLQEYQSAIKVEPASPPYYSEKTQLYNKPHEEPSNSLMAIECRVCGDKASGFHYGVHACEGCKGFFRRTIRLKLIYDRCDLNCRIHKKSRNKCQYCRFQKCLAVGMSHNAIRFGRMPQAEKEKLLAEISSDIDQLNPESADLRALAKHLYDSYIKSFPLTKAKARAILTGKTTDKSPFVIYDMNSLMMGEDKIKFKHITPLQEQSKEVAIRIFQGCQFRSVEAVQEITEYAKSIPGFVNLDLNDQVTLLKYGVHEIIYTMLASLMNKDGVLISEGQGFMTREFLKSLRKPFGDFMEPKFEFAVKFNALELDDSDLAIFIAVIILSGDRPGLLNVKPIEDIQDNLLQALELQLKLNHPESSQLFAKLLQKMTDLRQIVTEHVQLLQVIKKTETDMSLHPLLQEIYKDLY
Sequence of Peroxisome proliferator-activated receptor alpha (Homo sapiens) (Q07869 whole entry, looked up): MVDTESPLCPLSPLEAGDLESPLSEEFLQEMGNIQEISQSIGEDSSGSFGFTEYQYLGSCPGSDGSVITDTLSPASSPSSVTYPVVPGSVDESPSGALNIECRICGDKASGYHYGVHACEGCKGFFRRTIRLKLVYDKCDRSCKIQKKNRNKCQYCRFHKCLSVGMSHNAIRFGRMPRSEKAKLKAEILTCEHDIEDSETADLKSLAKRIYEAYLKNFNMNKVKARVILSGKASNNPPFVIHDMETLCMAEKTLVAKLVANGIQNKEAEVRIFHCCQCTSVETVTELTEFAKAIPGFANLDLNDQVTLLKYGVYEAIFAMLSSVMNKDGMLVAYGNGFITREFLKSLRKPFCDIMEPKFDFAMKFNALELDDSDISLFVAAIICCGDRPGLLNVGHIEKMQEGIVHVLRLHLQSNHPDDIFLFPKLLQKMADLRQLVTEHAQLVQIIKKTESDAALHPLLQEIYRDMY
Sequence of Nuclear receptor ROR-gamma (Homo sapiens) (P51449 whole entry, looked up): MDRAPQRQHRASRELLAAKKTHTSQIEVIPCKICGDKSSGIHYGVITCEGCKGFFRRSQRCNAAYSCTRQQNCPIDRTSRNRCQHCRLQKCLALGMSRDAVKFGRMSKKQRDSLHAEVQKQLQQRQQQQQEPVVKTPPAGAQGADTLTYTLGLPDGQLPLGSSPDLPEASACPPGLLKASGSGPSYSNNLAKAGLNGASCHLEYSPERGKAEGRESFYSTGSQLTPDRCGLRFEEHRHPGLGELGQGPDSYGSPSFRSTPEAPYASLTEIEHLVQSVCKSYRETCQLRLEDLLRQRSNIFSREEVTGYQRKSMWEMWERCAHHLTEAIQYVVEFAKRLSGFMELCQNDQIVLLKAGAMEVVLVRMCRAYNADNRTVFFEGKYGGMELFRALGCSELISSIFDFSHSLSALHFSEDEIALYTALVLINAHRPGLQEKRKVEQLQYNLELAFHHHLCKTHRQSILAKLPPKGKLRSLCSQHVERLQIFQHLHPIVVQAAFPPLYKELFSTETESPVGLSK
Sequence of Nuclear receptor subfamily 1 group I member 2 (Rattus norvegicus) (Q9R1A7 whole entry, looked up): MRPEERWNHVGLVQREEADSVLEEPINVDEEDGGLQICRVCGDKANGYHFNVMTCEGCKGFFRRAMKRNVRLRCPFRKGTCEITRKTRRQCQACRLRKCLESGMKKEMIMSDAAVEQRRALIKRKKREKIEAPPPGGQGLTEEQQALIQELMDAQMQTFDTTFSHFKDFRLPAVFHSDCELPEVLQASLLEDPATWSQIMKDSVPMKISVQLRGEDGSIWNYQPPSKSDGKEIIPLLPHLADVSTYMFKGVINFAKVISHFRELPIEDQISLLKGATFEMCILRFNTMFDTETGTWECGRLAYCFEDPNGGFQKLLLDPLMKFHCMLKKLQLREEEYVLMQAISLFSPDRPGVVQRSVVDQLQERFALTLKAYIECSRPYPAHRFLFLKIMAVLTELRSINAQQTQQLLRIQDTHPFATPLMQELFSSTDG

Regarding `CC(=NC#N)N(C)Cc1ccc(Cl)nc1`, the result in experiment [1], in experiment [7] and in [24] was inactive. Moreover, the max response in experiment [2] was 24.8%; in experiment [8], -1.69%; in [11], -1.52%; in experiment [12] it was -19.1% (inactive); in experiment [18], -1.88% (inactive); in experiment [20] it was -5.31% (inactive). In addition, the max response in [21] is -11.8% (inactive); in experiment [23], 2.55% (inactive). In addition, the Potency entry in experiment [3], in experiment [4], in [5], in experiment [6], in experiment [9] and in experiment [10] was “inactive” throughout. Further, the Potency entry in [14], in [19] and in experiment [22] was “inactive” each time. In experiment [13], the activity change % (negative = inhibition) is -1.79% (inactive). Besides, the activation is -5.43% (inactive) in [15], -0.278% (inactive) in experiment [16] and 0.519% (inactive) in experiment [17].

Turning to `Oc1cc(Cl)cc(Cl)c1Cl`, the compound was classed as inactive in experiment [1]. Besides, the Potency in experiment [14] was 66.8 µM (active); in [25] it was 42.2 µM (active); in experiment [26], 42.2 µM (active); in experiment [27] it was 18.8 µM (active).

For `CC(C1CC1)C(O)(Cn1cncn1)c1ccc(Cl)cc1` (configuration not stated), the compound was classed as inactive in experiment [1], in experiment [7] and in experiment [24]. For the same compound, the max response is 49.1% in experiment [2]; 4.53% in experiment [8]; -3.3% in experiment [11]; -0.0614% (inactive) in experiment [20]; -14% (inactive) in experiment [21]. Further, the Potency result in experiment [3], in experiment [6], in [9], in experiment [10], in experiment [19] and in experiment [22] was “inactive” throughout. For the same compound, the activity change % (negative = inhibition) in experiment [13] was -18.1% (inactive). In addition, the values for the activation in [15], in [16] and in experiment [17] were -2.39% (inactive), -1.89% (inactive) and 1.13% (inactive), respectively.
